Laboratory results: PubChem BioAssay (EPA / NIEHS)
Activity calls are given as the source filed them. Rule for the calls: active = hit-call score of the fitted dose curve at least 0.9, where 1 is the maximum; inactive = score below 0.9.

Assay: APR_HepG2_CellCycleArrest_72hr: Apredica 72-hour HepG2 Assay for Cell Cycle Arrest (AID 2282914)
Details: high-content imaging, actives raise or lower the signal
Procedure: APR_HepG2_72hr is a cell-based, multiplexed-readout assay that uses HepG2, a human liver cell line, with measurements taken at 72 hours after chemical dosing in a 384-well plate.APR_HepG2_CellCycleArrest_72hr is one of 10 assay component(s) measured or calculated from the APR_HepG2_72hr assay. It is designed to make measurements of cell phenotype, a form of morphology reporter, as detected with fluorescence intensity signals by HCS Fluorescent Imaging technology.Data from the assay component APR_HepG2_CellCycleArrest_72hr was analyzed into 1 assay endpoint. This assay endpoint, APR_HepG2_CellCycleArrest_72hr, was analyzed with bidirectional fitting relative to DMSO as the negative control and baseline of activity. Using a type of morphology reporter, measures of all nuclear dna for gain or loss-of-signal activity can be used to understand the signaling at the pathway-level as they relate to the gene . Furthermore, this assay endpoint can be referred to as a primary readout, because this assay has produced multiple assay endpoints where this one serves a signaling function. To generalize the intended target to other relatable targets, this assay endpoint is annotated to the cell cycle intended target family, where the subfamily is arrest.
Cells were treated with dimethyl sulfoxide (DMSO) as a solvent control at a final concentration of 0.5% v/v or with compounds in DMSO with a resulting final DMSO concentration of 0.5% v/v. Compound treatment was done at concentrations of 0.39, 0.78, 1.56, 3.12, 6.24, 12.5, 25, 50, 100, and 200 uM in duplicate on each plate. Cells were treated with compounds for 1, 24, or 72 hr. Carbonyl […] m-chloro-phenylhydrazone (CCCP) and taxol were used as positive controls for mitochondrial function and cytoskeletal stability, respectively; DMSO served as the negative control for this experiment. Cells were fixed by the direct addition of 50 uL formaldehyde in Hank's Balanced Salt Solution (HBSS) to a final concentration of 3.7%. After incubation in the fixation medium for 30 min at room temperature (293-298 K), cells were rinsed twice with HBSS and treated with cell permeabilization buffer (16 uL of 0.5% Triton X-100) for 10 min at room temperature (293-298 K) before labeling. For mitochondrial membrane potential and mitochondrial measurements, pre-fixed cells were incubated with 50 uL of MitoTracker Red CMXRos (Invitrogen) at a concentration of 250 nM for 30 min before fixation. In the remaining cases, post-fixed cells were labeled by incubation with a multiplexed mixture of primary antibodies in HBSS for 60 min at room temperature (293-298 K) to detect immunoreactivity of c-Jun (1:500), phospho-histone H3 (1:100), phospho-histone H2A.x (1:200), p53 (1:400), alpha-tubulin (1:200) and Hoechst 33342 (2 ug/mL). Cells were labeled for multiplexed imaging on two separate plates: a) Hoechst 33342, MitoTracker Red, phospho-histone H3, and alpha-tubulin, and b) Hoechst 33342, phospho-histone H2A.x, and c-Jun. A final rinse with HBSS (50 uL) was performed before analysis. The primary and secondary antibodies for the proteins were phospho-histone H3 (rabbit anti-phospho-histone H3 and FITC-donkey anti-rabbit IgG), phospho-histone H2A.x (mouse anti-phospho-histone H2A.x and FITC-donkey anti-mouse IgG), c-Jun (rabbit anti-phospho-c-Jun and Cy3-donkey anti-rabbit IgG), p53 (sheep anti-p53 and Cy5-donkey anti-sheep IgG), alpha-tubulin (mouse anti-alpha-tubulin and Cy5-donkey anti-mouse IgG). These antibodies are available as the CellCiphr HepG2 assay kit (Millipore).Digital images of each well were captured using a Cellomics ArrayScan VTI (Thermo Scientific Cellomics) (0.8 NA objective, 0.63x optical coupler, and XF-93 filter set) at 20x magnification. The images were acquired using the autofocus feature of the ArrayScan instrument, which entails the following steps. First, the camera focuses on channel 1 (Hoechst 33342), where nuclei are identified. Second, a Z offset of 1 um is used for capturing mitochondria (MitoTracker Red). […]

With Cc1nc(-c2ccc3c(c2)CCN(CCC2CCC(NC(=O)/C=C/c4ccc(F)cc4)CC2)CC3)no1 (stereo not given) as the molecule, how does the outcome read?
Its outcome is “inactive”.

Which outcome does the source give for Cc1ccc(C)c(C)c1 here?
Its outcome is “inactive”.

With Nc1ccc2c(c1)C(=O)c1ccccc1C2=O as the molecule, how does the AC50 read?
The AC50 was 16.1 µM (active).

Which AC50 does the source give for O=c1c(O)c(-c2ccc(O)c(O)c2)oc2cc(O)cc(O)c12 here?
The AC50 was 103 µM (active).

With Cc1oc(-c2ccccc2)nc1CCOc1cccc2c1ccn2CCC(=O)O as the molecule, how does the outcome read?
The outcome was “inactive”.

Which outcome does the source give for FC(F)(F)C(F)(F)C(F)(F)C(F)(F)C(F)(F)C(F)(F)CCI here?
The outcome was “inactive”.

For Cc1ccc(Cl)cc1, which outcome is on record?
The outcome was “inactive”.

Which outcome does the source give for NS(=O)(=O)c1cc2c(cc1Cl)NCNS2(=O)=O here?
The outcome was “inactive”.

Which outcome does the source give for CCCCCCOCCO here?
The outcome was “inactive”.

For COC(=O)c1ccc(O)cc1, which outcome is on record?
Its outcome is “inactive”.

For CCc1c(C(=O)NN2CCCCC2)nn(-c2ccc(Cl)cc2Cl)c1-c1ccc(Br)cc1, which AC50 is on record?
Its AC50 is 14.6 µM (active).

Which outcome does the source give for C[C@]12C=CC(=O)C=C1CC[C@@H]1[C@@H]2C(=O)C[C@@]2(C)[C@H]1CC[C@]2(O)C(=O)CO here?
The outcome was “inactive”.

Which outcome does the source give for NC(=O)Cn1c(=O)cc(CCN2CCN(c3nccc4sccc34)CC2)c2ccc(F)cc21 here?
The outcome was “inactive”.

For CCCCN(CCCC)CCCC, which outcome is on record?
Its outcome is “inactive”.

With Cc1ccc(C(C)C)c(O)c1 as the molecule, how does the outcome read?
Its outcome is “inactive”.

For O=C(N[C@@H](Cc1ccccc1)[C@@H](O)C(=O)N1C[C@@H](O)[C@@H](O)C1)c1cc2cc(Cl)ccc2[nH]1, which AC50 is on record?
Its AC50 is 91.7 µM (active).

Which outcome does the source give for CCCCCCC(=O)OCC here?
Its outcome is “inactive”.

With CCCCCCCCCCO as the molecule, how does the outcome read?
The outcome was “inactive”.

For CCCCCCCC=O, which outcome is on record?
Its outcome is “inactive”.

With COCCOC[C@H](CC1(C(=O)NC2CCC(C(=O)O)CC2)CCCC1)C(=O)Oc1ccc2c(c1)CCC2 (stereo not given in full) as the molecule, how does the outcome read?
The outcome was “inactive”.

Which outcome does the source give for CCCCCCCCCCCCCCCC here?
The outcome was “inactive”.

For C1CCC(SSC2CCCCC2)CC1, which AC50 is on record?
Its AC50 is 62 µM (active).

For CC(=O)OC/C=C(\C)CCC=C(C)C, which outcome is on record?
Its outcome is “inactive”.

For Nc1ccc(S(=O)(=O)c2ccc(N)cc2)cc1, which outcome is on record?
The outcome was “inactive”.

With CC(CO)OC(C)CO (stereo not given) (tested in a mixture with another compound) as the molecule, how does the outcome read?
Its outcome is “inactive”.

Which outcome does the source give for CC(=O)C(C)=CC1C(C)=CCCC1(C)C (stereo not given) here?
The outcome was “inactive”.

Which outcome does the source give for CCCCCCCCCCCC(=O)OC here?
The outcome was “inactive”.

With Cc1cc(NC(=O)C(=O)O)cc(C)c1Oc1ccc(O)c2c1CCC2 as the molecule, how does the outcome read?
Its outcome is “inactive”.

With COc1ccc(C)cc1N as the molecule, how does the outcome read?
Its outcome is “inactive”.

With COc1cc(S(=O)(=O)O)c(C)cc1N=Nc1c(O)ccc2cc(S(=O)(=O)O)ccc12 as the molecule, how does the outcome read?
Its outcome is “inactive”.

With CN[C@H]1CC[C@@H](c2ccc(Cl)c(Cl)c2)c2ccc(S(N)(=O)=O)cc21 as the molecule, how does the outcome read?
Its outcome is “inactive”.

For CCOc1ccc2c(c1)C(C)=CC(C)(C)N2, which outcome is on record?
Its outcome is “inactive”.

With O=c1[nH]cc(F)c(=O)[nH]1 as the molecule, how does the AC50 read?
The AC50 was 1.52 µM (active).

Which AC50 does the source give for O=C(OCCCCCOC(=O)c1ccccc1)c1ccccc1 here?
Its AC50 is 103 µM (active).

With COc1cc(C=O)ccc1O as the molecule, how does the outcome read?
The outcome was “inactive”.

Which outcome does the source give for CCNc1cccc(C)c1 here?
Its outcome is “inactive”.

With CCOC(=O)CCC(=O)OCC as the molecule, how does the outcome read?
The outcome was “inactive”.

With OC[C@@H](O)[C@@H](O)[C@H](O)[C@H](O)CO as the molecule, how does the outcome read?
The outcome was “inactive”.

With CC=Cc1ccc(O)c(OC)c1 as the molecule, how does the outcome read?
Its outcome is “inactive”.

Which outcome does the source give for CCCCCCCCCCCCCCCCCC(=O)O here?
The outcome was “inactive”.
